Source: PubChem BioAssay (NCATS)
Values joined by “and” are separate entries in the source; they are usually repeats but may differ in a detail not shown here. Identical values can stand only once. Inconclusive results are not listed. Active and inactive are the calls of the source. Calls follow the shape of the dose curve; as a rule, active = well fitted cell-killing curve with a large enough effect; inconclusive = small, poorly fitted or top-dose-only effect, or effect the other way; inactive = flat fitted curve, though single readings scatter.

Tests used:
Test in all cases: Primary qHTS to identify gynecologic anti-cancer compounds using libraries of approved drugs and bioactive compounds (AID 1345084); also: nearly all actives have a fitted effect of over 55% in size
[1] = test system: C33A; settings: Gynecologic cancer cell panel viability, ATPlite luminescence, 48 h; series mostly up to 57.5 µM
Summary of the method: (§1)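 Measured: luminescence after ATPlite addition (15 min, RT). Exposure: 48 h, 37 C, 5% CO2.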

[2] = test system: CASKI; settings: Gynecologic cancer cell panel viability, ATPlite luminescence, 48 h; series mostly up to 57.5 µM
Summary of the method: as §1

[3] = test system: Es-2; settings: Gynecologic cancer cell panel viability, ATPlite luminescence, 48 h; series mostly up to 57.5 µM
Summary of the method: as §1

[4] = test system: HeLa; settings: Gynecologic cancer cell panel viability, ATPlite luminescence, 48 h; series mostly up to 57.5 µM
Summary of the method: as §1

[5] = test system: Hek293T; settings: Gynecologic cancer cell panel viability, ATPlite luminescence, 48 h, control line for the selectivity index; series mostly up to 57.5 µM
Summary of the method: as §1

[6] = test system: JEG-3; settings: Gynecologic cancer cell panel viability, ATPlite luminescence, 48 h; series mostly up to 57.5 µM
Summary of the method: as §1

[7] = test system: OV90; settings: Gynecologic cancer cell panel viability, ATPlite luminescence, 48 h; series mostly up to 57.5 µM
Summary of the method: as §1

[8] = test system: PA-1; settings: Gynecologic cancer cell panel viability, ATPlite luminescence, 48 h; series mostly up to 57.5 µM
Summary of the method: as §1

[9] = test system: SKOV3; settings: Gynecologic cancer cell panel viability, ATPlite luminescence, 48 h; series mostly up to 57.5 µM
Summary of the method: as §1

[10] = test system: CAOV3; settings: Gynecologic cancer cell panel viability, ATPlite luminescence, 48 h; series mostly up to 57.5 µM
Summary of the method: as §1
% is scaled to controls: 0 for no effect and ±100 for the full control effect; potency is read from the fitted curve at half-maximal effect.

CCCc1c(OCCCCc2nn[nH]n2)ccc(C(C)=O)c1O
inactive: Potency [1] | Potency [2] | Potency [3] | Potency [4] | Potency [5] | Potency [6] | Potency [7] | Potency [8] | Potency [9]

CC(=O)Oc1c(C)c(C)c2c(c1C)CC[C@@](C)(CCC[C@H](C)CCC[C@H](C)CCCC(C)C)O2
inactive: Potency [1] | Potency [2] | Potency [3] | Potency [4] | Potency [5] | Potency [6] | Potency [7] | Potency [8] | Potency [9]

O=C(O)c1ccccc1O
inactive: Potency [1] | Potency [2] | Potency [3] | Potency [4] | Potency [5] | Potency [6] | Potency [7] | Potency [8] | Potency [9]

c1ccc2c(CC3=NCCN3)cccc2c1
inactive: Potency [1] | Potency [2] | Potency [3] | Potency [4] | Potency [5] | Potency [6] | Potency [7] | Potency [8] | Potency [9]

CN(C)CC[C@@H](c1ccc(Cl)cc1)c1ccccn1
inactive: Potency [1] | Potency [2] | Potency [3] | Potency [4] | Potency [5] | Potency [6] | Potency [7] | Potency [8] | Potency [9]

CC(=O)c1ccc2c(c1)N(CCCN(C)C)c1ccccc1S2
inactive: Potency [1] | Potency [2] | Potency [3] | Potency [5] | Potency [6] | Potency [8]

CNCCCC1c2ccccc2C=Cc2ccccc21
inactive: Potency [1] | Potency [4] | Potency [6] | Potency [9]

NS(=O)(=O)c1cc2c(cc1C(F)(F)F)NC(Cc1ccccc1)NS2(=O)=O (configuration not stated)
inactive: Potency [1] | Potency [2] | Potency [3] | Potency [4] | Potency [5] | Potency [6] | Potency [8] | Potency [9]

CN1CCC[C@@H]1Cc1c[nH]c2ccc(CCS(=O)(=O)c3ccccc3)cc12
inactive: Potency [1] | Potency [2] | Potency [3] | Potency [4] | Potency [5] | Potency [6] | Potency [7] | Potency [8] | Potency [9]

COc1cc(C(=O)N2CCOCC2)cc(OC)c1OC
inactive: Potency [1] | Potency [2] | Potency [3] | Potency [4] | Potency [5] | Potency [6] | Potency [7] | Potency [8] | Potency [9]

NC(=O)c1ncn([C@@H]2O[C@H](CO)[C@@H](O)[C@H]2O)n1
inactive: Potency [10] | Potency [2] | Potency [3] | Potency [4] | Potency [5] | Potency [6]

Cc1cc(O)cc2c1O[C@](C)(CCC[C@H](C)CCC[C@H](C)CCCC(C)C)CC2
inactive: Potency [1] | Potency [2] | Potency [3] | Potency [4] | Potency [5] | Potency [6] | Potency [7] | Potency [8] | Potency [9]

C#CCN(C)Cc1ccccc1
inactive: Potency [1] | Potency [2] | Potency [3] | Potency [4] | Potency [5] | Potency [6] | Potency [7] | Potency [8] | Potency [9]

NCCNCCNCCN
inactive: Potency [1] | Potency [2] | Potency [3] | Potency [4] | Potency [5] | Potency [6] | Potency [7] | Potency [8] | Potency [9]

CSc1ccc2c(c1)N(CCC1CCCCN1C)c1ccccc1S2 (configuration not stated)
inactive: Potency [3] | Potency [4] | Potency [5]

C=CCn1c(=O)n([C@@H]2O[C@H](CO)[C@@H](O)[C@H]2O)c2nc(N)[nH]c(=O)c21
inactive: Potency [1] | Potency [2] | Potency [3] | Potency [4] | Potency [5] | Potency [6] | Potency [7] | Potency [8] | Potency [9]

NC1[C@H]2CN(c3nc4c(cc3F)c(=O)c(C(=O)O)cn4-c3ccc(F)cc3F)C[C@@H]12 (some centres not stated)
inactive: Potency [2] | Potency [6] | Potency [7]

CN1CCN(C2Cc3ccccc3Sc3ccc(Cl)cc32)CC1 (configuration not stated)
inactive: Potency [1] | Potency [2] | Potency [3] | Potency [4] | Potency [5] | Potency [6] | Potency [8]

NC(=O)NNc1ccccc1
inactive: Potency [1] | Potency [2] | Potency [3] | Potency [4] | Potency [5] | Potency [6] | Potency [7] | Potency [8] | Potency [9]

CC1(C)S[C@@H]2[C@H](NC(=O)Cc3ccccc3)C(=O)N2[C@H]1C(=O)O (tested in a mixture with another compound)
inactive: Potency [1] | Potency [2] | Potency [3] | Potency [4] | Potency [5] | Potency [6] | Potency [7] | Potency [8] | Potency [9]

CC(C)(C)NCC(O)COc1ccc(NC(=O)NC2CCCCC2)cc1 (configuration not stated)
inactive: Potency [1] | Potency [2] | Potency [3] | Potency [4] | Potency [5] | Potency [6] | Potency [7] | Potency [8] | Potency [9]

CCCCN1CCCC[C@H]1C(=O)Nc1c(C)cccc1C
inactive: Potency [1] | Potency [2] | Potency [3] | Potency [4] | Potency [5] | Potency [6] | Potency [7] | Potency [8] | Potency [9]

CSc1ccc2c(c1)C(N1CCN(C)CC1)Cc1ccccc1S2 (configuration not stated)
inactive: Potency [1] | Potency [2] | Potency [3] | Potency [4] | Potency [5] | Potency [6] | Potency [8]

NC(CSCC(=O)O)C(=O)O (configuration not stated)
inactive: Potency [1] | Potency [2] | Potency [3] | Potency [4] | Potency [5] | Potency [6] | Potency [7] | Potency [8] | Potency [9]

CC(CN1c2ccccc2Sc2ccccc21)N(C)C (configuration not stated)
inactive: Potency [1] | Potency [2] | Potency [3] | Potency [4] | Potency [5] | Potency [6] | Potency [8] | Potency [9]

CC/C=C(\C(=O)N[C@@H]1C(=O)N2C(C(=O)OCOC(=O)C(C)(C)C)=C(COC(N)=O)CS[C@H]12)c1csc(N)n1
inactive: Potency [1] | Potency [2] | Potency [3] | Potency [4] | Potency [5] | Potency [6] | Potency [7] | Potency [8] | Potency [9]

C[C@]12CC[C@@H]3c4ccc(O)cc4CC[C@H]3[C@@H]1CC[C@@H]2OC(=O)CCC1CCCC1
inactive: Potency [1] | Potency [2] | Potency [3] | Potency [5] | Potency [6] | Potency [7] | Potency [8] | Potency [9]
active: Potency [4] 10 µM and 20 µM

Cc1c(O)cccc1C(=O)N[C@@H](CSc1ccccc1)[C@H](O)CN1C[C@H]2CCCC[C@H]2C[C@H]1C(=O)NC(C)(C)C
inactive: Potency [10] | Potency [2] | Potency [3] | Potency [4] | Potency [5] | Potency [6] | Potency [7] | Potency [8]

COCCOC(=O)C1=C(C)NC(C)=C(C(=O)OC/C=C/c2ccccc2)C1c1cccc([N+](=O)[O-])c1 (configuration not stated)
inactive: Potency [3] | Potency [4] | Potency [6] | Potency [7]

CNCC(O)c1ccc(O)c(O)c1 (configuration not stated)
active: Potency [9] 28200 nM
inactive: Potency [4] | Potency [5] | Potency [6] | Potency [7]

[Cl][In]([Cl])[Cl]
inactive: Potency [1] | Potency [2] | Potency [3] | Potency [4] | Potency [6] | Potency [7] | Potency [8] | Potency [9]

Cc1cccc(C)c1NC(=O)CN(CC(=O)O)CC(=O)O
inactive: Potency [1] | Potency [2] | Potency [3] | Potency [4] | Potency [5] | Potency [6] | Potency [7] | Potency [8] | Potency [9]

CN(C)CCCN1c2ccccc2CCc2ccccc21
inactive: Potency [1] | Potency [2] | Potency [6]

CNCCC(Oc1ccc(C(F)(F)F)cc1)c1ccccc1 (configuration not stated)
inactive: Potency [6]

Cc1cc(C(C#N)c2ccc(Cl)cc2)c(Cl)cc1NC(=O)c1cc(I)cc(I)c1O (configuration not stated)
inactive: Potency [1] | Potency [2] | Potency [3] | Potency [4] | Potency [5] | Potency [6] | Potency [7] | Potency [8] | Potency [9]

NCCNCCNCCNCCN
inactive: activity change, negative = cytotoxicity [1] 13.2% [at 11.6 µM] | activity change, negative = cytotoxicity [2] 1.72% [at 11.6 µM] | activity change, negative = cytotoxicity [3] -5.14% [at 11.6 µM] | activity change, negative = cytotoxicity [4] 8.61% [at 11.6 µM] | activity change, negative = cytotoxicity [5] -2.17% [at 11.6 µM] | activity change, negative = cytotoxicity [6] -3.13% [at 11.6 µM] | activity change, negative = cytotoxicity [7] 8.86% [at 11.6 µM] | activity change, negative = cytotoxicity [8] 20.4% [at 11.6 µM] | activity change, negative = cytotoxicity [9] 0% [at 11.6 µM]

CN1[C@@H]2CC(OC(=O)[C@H](CO)c3ccccc3)C[C@H]1[C@@H]1O[C@@H]12 (some centres not stated)
inactive: Potency [1] | Potency [2] | Potency [3] | Potency [4] | Potency [5] | Potency [6] | Potency [7] | Potency [8] | Potency [9]

CC(C)(C)C(=O)C(Oc1ccc(Cl)cc1)n1ccnc1 (configuration not stated)
inactive: Potency [1] | Potency [2] | Potency [3] | Potency [4] | Potency [5] | Potency [6] | Potency [7] | Potency [8] | Potency [9]

O=C(Oc1ccccc1C(=O)O)c1ccccc1O
inactive: Potency [1] | Potency [2] | Potency [3] | Potency [4] | Potency [5] | Potency [6] | Potency [7] | Potency [8] | Potency [9]

CC[C@H]1CN2CCc3cc(OC)c(OC)cc3[C@@H]2C[C@@H]1C[C@H]1NCCc2cc(OC)c(OC)cc21
active: Potency [2] 355 nM | Potency [3] 447 nM | Potency [4] 398 nM | Potency [5] 282 nM | Potency [6] 11200 nM
